Records with an inconclusive call do not appear. The source made the active and inactive calls.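 Rule for the calls, unless noted: active = inhibition above 54%, about 3 SD of non-fluorescent compounds; inactive = the rest.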
Assays:
[1] = rapamycin-like changes in RPL19A-GFP expression – cell-based, S. cerevisiae, multiplex flow cytometry, primary screen (AID 1862; in the data active = percent of DMSO control GFP below about 86%;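 note: lower values mimic rapamycin by blocking the RPL19A rise seen in DMSO cells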); details: S. cerevisiae RPL19A-GFP strain, flow cytometry fluorescence, 3 h; at 10 µM; stronger effect = lower value
[2] = TOR pathway GLN3 branch reporter MEP2-GFP changes – S. cerevisiae, multiplex flow cytometry, primary screen (AID 1867;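 active = GFP response, as percent of the DMSO control, above the screen-wide mean plus 3 SD, about 139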;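 note: median GFP channel fluorescence of barcode-gated MEP2-GFP cells measured by flow cytometry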); details: S. cerevisiae MEP2-GFP strain, 3 h, at 10 µM, stronger effect = higher value, 100% means same as DMSO wells
[3] = TOR pathway RTG branch CIT2 reporter changes – S. cerevisiae, GFP fusion, multiplex flow cytometry, primary screen (AID 1870;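 active = percent response above a set limit, the screen-wide mean plus 3 SD, cut at about 130% in these data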;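 note: barcoded CIT2-GFP strain pooled with four other GFP strains with rapamycin as positive control; median GFP fluorescence per well over plate mean of DMSO wells so 100% = DMSO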); details: S. cerevisiae CIT2-GFP expression, 3 h, at 10 µM, stronger effect = higher value
[4] = TOR pathway LAP4-GFP level changes – S. cerevisiae, multiplex flow cytometry, primary screen (AID 1873;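 active = GFP signal, as percent of the solvent control, above the screen mean plus 3 SD, about 149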); details: S. cerevisiae LAP4-GFP expression, 3 h, at 10 µM, stronger effect = higher value
[5] = yeast AGP1-GFP level changes, GLN3 branch – cell-based, multiplex flow cytometry, S. cerevisiae, primary screen (AID 1887;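 active = GFP signal above the screen-wide mean plus 3 SD, that is over about 124.5% of the solvent control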;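 note: AGP1-GFP fusion strain of S. cerevisiae within a five-strain barcoded multiplex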); details: 3 h, at 10 µM, stronger effect = higher value
[6] = reduced mouse 2C T cell binding to pMHC/ICAM-1 vesicles – MLPCN validation set, flow cytometry, LFA-1/ICAM-1 modulator project, pilot screen (AID 2523;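 active = response below a set limit, under 55% cells CD8-positive and vesicle-bound, and CD8 cells' 90th-percentile brightness under 279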;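 for vesicle binding response: mean PE anti-B7-1 fluorescence of CD8+ cells relative to row control; 100% = QL9-loaded vesicles with DMSO vehicle in the same plate row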); details: 2C mouse CD8+ T cells, at 7 µM, stronger effect = lower value; double positive events: measured here: CD8+/vesicle+ event percentage
[7] = target: Integrin beta-1 (Homo sapiens) + Integrin alpha-4 (Homo sapiens) (UniProt P13612+P05556); assay: alpha4beta1 integrin LIBS antibody binding reduction – U937 cells, HUTS-21 mAb, flow cytometry, validation set, VLA-4 allosteric modulator project, pilot screen (AID 2674;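 active = inhibition above 50%, about 3 SD of the validation set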;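 note: antibody binding induced by the VLA-4 ligand LDV present at three times its Kd; 0% = LDV ligand with antibody and no compound and 100% = antibody without LDV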); details: HUTS-21 LIBS mAb binding, at 6.7 µM, stronger effect = higher value, binding induced by LDV ligand
[8] = calorie-restriction mimetic ROS inhibitors, yeast – validation compound set, pilot screen (AID 2706;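 active = superoxide response below 65% of plate, a cut near 3 SD across the whole screen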;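 note: yeast exposed to compound for one week at 30 degrees C before staining; 100% = mean of all compound wells on the same plate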); details: S. cerevisiae aging, superoxide DHE fluorescence; at 10 µM; stronger effect = lower value
[9] = target: Beta-adrenergic receptor kinase 1 (Homo sapiens) (UniProt P25098); assay: GRK2 binders displacing RNA aptamer, biochemical, validation, human GRK2, bead flow cytometry (AID 488806;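 active = aptamer binding inhibition above 30%, about 3 SD of noise from non-fluorescent compounds; inactive = inhibition at or below 30%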); details: bead-bound GRK2, FAM-aptamer displacement, at 10 µM, stronger effect = higher value
[10] = target: Beta-2 adrenergic receptor (Homo sapiens) (UniProt P07550); assay: agonist-induced loss of surface beta2AR – cell-based, FAP fluorogen, flow cytometry, validation set, pilot screen (AID 504459;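 active = percent response above 42, roughly 3 SD of non-fluorescent test compounds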;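 note: agonist-driven loss of surface beta2AR via internalization measured by FAP dye flow cytometry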); details: Am2.2-beta2AR cells, at 10 µM, stronger effect = higher value
[11] = target: AP-2 complex subunit beta (Homo sapiens) (UniProt P63010); assay: beta-arrestin/AP2 interaction blockers – biochemical, validation set, GST-AP2 beads, flow cytometry, pilot screen (AID 504541); details: FITC arrestin peptide, at 10 µM, stronger effect = higher value, AP2 beta2 appendage fragment, R879A mutant;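 note: AP2 carries R879A mutation and is captured from E. coli lysate; bead-bound FITC arrestin peptide fluorescence measuring arrestin peptide binding to AP2; 0% = DMSO wells and 100% = excess unlabeled arrestin peptide control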
[12] = cytosolic pH regulators acting via V-ATPase – S. cerevisiae, pHLuorin, HTS validation (AID 504600; in the data active = response above about 15%;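 note: plate controls were DMSO for no effect and reference compound for full effect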); details: V-ATPase proton transport, at 10 µM, stronger effect = higher value
[13] = system: anti-desmoglein-3 scFv antibody binding to human DSG3; assay: blockers of pathogenic pemphigus antibody–desmoglein-3 binding – biochemical, validation compound set, bead-based, flow cytometry, pilot screen (AID 588368;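 active = binding below the plate cutoff, the plate median minus 3 SD, with a reading above zero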;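 note: signal is the median channel fluorescence of bead-bound GFP antibody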); details: Protein G beads, DSG3-Fc, scFv-GFP binding, at 10 µM, stronger effect = lower value
[14] = Nile Red efflux blockade in pump-expressing yeast – validation compound set, multiplex, phenotypic, pilot screen (AID 588506;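 active = efflux inhibition above 0.42, the validation set average plus 4 SD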;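 note: Nile Red retained in cells so higher fluorescence means more efflux inhibition; 0 = negative control wells and 1 = enniatin B 25 µM full block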); details: S. cerevisiae pump-expressing triplex, Nile Red efflux flow cytometry; at 10 µM; stronger effect = higher value; the pumps come from Candida albicans
[15] = target: ATP-binding cassette sub-family B member 6 (Homo sapiens) (UniProt Q9NP58); assay: blockers of ABCB6-driven porphyrin uptake – K562-ABCB6 cells, flow cytometry, validation set, pilot screen (AID 588550;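 active = inhibition above the screen-wide mean plus 3 SD, about 51%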;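 note: 0% = DMSO wells and 100% = benzethonium chloride 70 µM positive control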); details: K562-ABCB6 porphyrin accumulation, 1 h, at 10 µM, stronger effect = higher value
[16] = AML differentiation inducers, ER-HoxA9 marrow cells – cell-based, GFP/MAC1 double positive, flow cytometry, validation set, primary screen (AID 588685;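 active = differentiation response of at least 50%, scaled between solvent and reference control, from cells with both markers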;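 note: compound exposure lasts four days before antibody staining and flow analysis; 0% = DMSO wells and 100% = 5 µM fulvestrant positive control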); details: stronger effect = higher value, normalized: vehicle 0, fulvestrant 100

Chain of Beta-adrenergic receptor kinase 1 (Homo sapiens) (P25098 whole entry, looked up): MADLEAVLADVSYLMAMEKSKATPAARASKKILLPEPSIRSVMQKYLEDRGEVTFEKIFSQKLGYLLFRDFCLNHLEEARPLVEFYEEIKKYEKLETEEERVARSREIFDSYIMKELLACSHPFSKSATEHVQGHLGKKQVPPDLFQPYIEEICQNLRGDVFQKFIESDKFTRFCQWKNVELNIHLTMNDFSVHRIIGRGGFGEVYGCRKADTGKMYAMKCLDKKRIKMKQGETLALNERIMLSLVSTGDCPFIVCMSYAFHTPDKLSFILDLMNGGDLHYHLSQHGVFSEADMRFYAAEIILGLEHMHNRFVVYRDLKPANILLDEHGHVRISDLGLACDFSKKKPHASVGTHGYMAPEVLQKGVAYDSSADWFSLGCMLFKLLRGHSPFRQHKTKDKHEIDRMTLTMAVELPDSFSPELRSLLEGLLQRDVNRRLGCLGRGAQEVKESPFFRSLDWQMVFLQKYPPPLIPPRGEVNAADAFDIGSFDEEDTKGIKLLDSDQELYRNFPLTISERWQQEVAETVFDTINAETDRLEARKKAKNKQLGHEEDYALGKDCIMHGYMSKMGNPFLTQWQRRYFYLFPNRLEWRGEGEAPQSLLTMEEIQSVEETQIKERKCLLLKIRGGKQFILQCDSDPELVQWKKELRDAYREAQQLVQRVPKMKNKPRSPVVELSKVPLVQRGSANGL
Chain of Beta-2 adrenergic receptor (Homo sapiens) (P07550 whole entry, looked up, the tested form may be a part): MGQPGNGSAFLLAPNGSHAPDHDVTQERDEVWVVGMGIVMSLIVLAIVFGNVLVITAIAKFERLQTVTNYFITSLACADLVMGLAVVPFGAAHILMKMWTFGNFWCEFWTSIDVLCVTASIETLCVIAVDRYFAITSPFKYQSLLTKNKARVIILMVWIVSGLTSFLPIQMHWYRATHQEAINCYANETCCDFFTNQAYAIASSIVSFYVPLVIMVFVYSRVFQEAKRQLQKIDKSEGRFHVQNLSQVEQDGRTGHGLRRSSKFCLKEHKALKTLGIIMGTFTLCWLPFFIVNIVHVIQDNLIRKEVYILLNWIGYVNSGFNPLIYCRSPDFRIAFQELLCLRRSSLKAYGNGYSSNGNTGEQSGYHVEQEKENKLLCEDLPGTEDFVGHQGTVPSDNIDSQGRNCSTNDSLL
Chain of ATP-binding cassette sub-family B member 6 (Homo sapiens) (Q9NP58 whole entry, looked up): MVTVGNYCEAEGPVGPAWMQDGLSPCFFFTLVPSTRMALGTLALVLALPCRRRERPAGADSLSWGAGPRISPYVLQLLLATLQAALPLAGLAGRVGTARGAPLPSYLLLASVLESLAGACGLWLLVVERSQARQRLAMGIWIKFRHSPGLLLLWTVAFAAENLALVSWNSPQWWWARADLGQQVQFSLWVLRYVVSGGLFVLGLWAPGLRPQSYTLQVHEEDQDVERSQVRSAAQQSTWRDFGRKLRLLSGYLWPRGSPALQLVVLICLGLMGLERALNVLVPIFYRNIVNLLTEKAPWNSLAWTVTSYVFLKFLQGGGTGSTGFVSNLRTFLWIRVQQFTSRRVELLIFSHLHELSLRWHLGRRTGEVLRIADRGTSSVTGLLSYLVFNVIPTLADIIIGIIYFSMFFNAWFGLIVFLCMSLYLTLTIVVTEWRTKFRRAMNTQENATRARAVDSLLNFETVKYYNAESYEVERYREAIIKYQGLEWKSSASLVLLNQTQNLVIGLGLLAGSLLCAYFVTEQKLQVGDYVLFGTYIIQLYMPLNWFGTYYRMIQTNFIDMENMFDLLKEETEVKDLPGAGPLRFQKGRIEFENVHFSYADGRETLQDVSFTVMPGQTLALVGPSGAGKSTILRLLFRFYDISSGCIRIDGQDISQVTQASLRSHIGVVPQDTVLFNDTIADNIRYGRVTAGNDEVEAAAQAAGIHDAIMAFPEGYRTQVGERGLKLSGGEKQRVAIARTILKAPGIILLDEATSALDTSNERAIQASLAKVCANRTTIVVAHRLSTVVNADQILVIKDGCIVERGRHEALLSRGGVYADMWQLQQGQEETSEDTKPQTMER
Chain of AP-2 complex subunit beta (Homo sapiens) (P63010 whole entry, looked up, the tested form may be a part, one chain of several): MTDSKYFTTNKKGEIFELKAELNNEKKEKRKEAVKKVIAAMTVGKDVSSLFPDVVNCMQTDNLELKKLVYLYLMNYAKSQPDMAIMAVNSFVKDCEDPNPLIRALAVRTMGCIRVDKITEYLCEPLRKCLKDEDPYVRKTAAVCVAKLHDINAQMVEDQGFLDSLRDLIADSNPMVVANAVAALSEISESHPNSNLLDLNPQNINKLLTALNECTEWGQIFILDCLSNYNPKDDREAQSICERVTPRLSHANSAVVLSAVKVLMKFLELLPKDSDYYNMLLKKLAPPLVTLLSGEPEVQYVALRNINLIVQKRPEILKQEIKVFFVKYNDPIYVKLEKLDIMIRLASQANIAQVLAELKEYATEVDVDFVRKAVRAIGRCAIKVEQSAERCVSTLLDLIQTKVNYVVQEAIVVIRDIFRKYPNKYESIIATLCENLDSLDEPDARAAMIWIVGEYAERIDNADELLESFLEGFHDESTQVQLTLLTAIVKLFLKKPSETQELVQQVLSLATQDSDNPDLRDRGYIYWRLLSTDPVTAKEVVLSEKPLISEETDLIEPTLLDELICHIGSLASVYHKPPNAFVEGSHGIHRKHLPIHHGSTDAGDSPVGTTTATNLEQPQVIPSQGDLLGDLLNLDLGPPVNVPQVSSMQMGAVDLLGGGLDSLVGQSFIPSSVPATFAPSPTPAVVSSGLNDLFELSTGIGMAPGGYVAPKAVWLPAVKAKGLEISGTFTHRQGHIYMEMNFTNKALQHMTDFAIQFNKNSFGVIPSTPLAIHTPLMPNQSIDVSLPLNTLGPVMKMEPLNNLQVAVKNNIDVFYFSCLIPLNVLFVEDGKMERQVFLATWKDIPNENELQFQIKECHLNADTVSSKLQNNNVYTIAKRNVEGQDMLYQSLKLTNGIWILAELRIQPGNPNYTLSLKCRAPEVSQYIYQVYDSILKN
Chain of Integrin beta-1 (Homo sapiens) + Integrin alpha-4 (Homo sapiens) (P05556 whole entry, looked up): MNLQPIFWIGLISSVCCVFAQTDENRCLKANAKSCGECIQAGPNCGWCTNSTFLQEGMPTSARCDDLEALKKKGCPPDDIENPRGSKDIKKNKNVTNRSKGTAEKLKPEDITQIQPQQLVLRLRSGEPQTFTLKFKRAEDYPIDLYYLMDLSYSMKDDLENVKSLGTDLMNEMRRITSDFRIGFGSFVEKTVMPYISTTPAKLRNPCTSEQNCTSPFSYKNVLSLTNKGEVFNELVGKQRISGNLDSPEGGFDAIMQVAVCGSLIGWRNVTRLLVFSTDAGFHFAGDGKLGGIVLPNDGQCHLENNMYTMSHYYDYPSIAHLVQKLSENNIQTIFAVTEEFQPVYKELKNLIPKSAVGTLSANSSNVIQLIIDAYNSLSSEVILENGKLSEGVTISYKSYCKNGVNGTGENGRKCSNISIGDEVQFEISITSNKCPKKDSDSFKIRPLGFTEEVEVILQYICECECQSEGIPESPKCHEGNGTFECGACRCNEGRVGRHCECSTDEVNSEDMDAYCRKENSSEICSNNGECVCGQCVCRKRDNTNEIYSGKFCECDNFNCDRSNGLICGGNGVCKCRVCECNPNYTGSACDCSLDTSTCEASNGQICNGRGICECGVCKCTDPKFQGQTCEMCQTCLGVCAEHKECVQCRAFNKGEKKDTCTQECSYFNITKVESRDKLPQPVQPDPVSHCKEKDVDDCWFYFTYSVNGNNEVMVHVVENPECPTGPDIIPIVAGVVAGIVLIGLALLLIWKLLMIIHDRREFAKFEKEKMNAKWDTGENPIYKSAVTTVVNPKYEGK
Chain of Integrin beta-1 (Homo sapiens) + Integrin alpha-4 (Homo sapiens) (P13612 whole entry, looked up): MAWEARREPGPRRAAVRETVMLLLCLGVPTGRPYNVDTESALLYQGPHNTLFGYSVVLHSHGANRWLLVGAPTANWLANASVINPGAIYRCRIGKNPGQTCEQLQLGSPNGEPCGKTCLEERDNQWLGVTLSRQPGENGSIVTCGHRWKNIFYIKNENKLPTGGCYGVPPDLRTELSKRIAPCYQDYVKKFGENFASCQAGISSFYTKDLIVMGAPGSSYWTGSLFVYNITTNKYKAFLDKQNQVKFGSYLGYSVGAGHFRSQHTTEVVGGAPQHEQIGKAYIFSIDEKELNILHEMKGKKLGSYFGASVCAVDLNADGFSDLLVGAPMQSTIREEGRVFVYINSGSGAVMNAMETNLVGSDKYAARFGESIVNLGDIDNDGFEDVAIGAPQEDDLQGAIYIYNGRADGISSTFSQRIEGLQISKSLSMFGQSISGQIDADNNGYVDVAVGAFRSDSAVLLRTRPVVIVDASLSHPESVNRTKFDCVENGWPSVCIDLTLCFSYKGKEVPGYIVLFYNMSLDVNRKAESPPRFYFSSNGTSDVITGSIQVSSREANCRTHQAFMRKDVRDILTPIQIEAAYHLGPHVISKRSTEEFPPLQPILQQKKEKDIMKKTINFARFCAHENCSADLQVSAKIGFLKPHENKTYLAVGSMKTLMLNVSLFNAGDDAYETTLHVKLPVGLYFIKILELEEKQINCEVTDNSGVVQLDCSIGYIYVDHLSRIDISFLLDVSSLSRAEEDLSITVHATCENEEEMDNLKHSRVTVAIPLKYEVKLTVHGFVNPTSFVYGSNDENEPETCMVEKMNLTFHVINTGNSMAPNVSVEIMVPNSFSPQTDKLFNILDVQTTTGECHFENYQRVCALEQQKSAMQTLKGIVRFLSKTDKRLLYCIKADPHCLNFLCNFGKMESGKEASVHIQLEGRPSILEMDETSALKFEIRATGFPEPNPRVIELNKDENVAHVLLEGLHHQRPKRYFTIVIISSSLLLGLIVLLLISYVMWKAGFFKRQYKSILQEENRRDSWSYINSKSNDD

Structure (SMILES)	percent of DMSO control GFP [1]	GFP response vs DMSO [2]	percent response of DMSO control [3]	GFP response vs DMSO [4]	GFP response, % of DMSO [5]	double positive events [6] [%]	vesicle binding response [6]	inhibition [7]	superoxide response (% of plate) [8]	aptamer binding inhibition [9]	response [10]	inhibition [11]	response [12]	binding (% of control) [13]	efflux inhibition (fraction of control) [14]	inhibition [15]	differentiation response [16]
CC1CCN(CCOCCOc2ccccc2Br)CC1	102% (inactive)	103% (inactive)	93.1% (inactive)	86.8% (inactive)	97.2% (inactive)	54.8	167% (inactive)	8.88% (inactive)	95.8% (inactive)	0% (inactive)	-4.72% (inactive)	-6.16% (inactive)	-0.14% (inactive)	95.6% (inactive)	-0.17 (inactive)	-4% (inactive)	15.9% (inactive)
O=C1CCc2cc(OCCCCc3nnnn3C3CCCCC3)ccc2N1	92.4% (inactive)	136% (inactive)	101% (inactive)	85.3% (inactive)	92.2% (inactive)	67	194% (inactive)	-5.18% (inactive)	102% (inactive)	6% (inactive)	-6.49% (inactive)	-4.26% (inactive)	-1.32% (inactive)	96.9% (inactive)	-0.09 (inactive)	11% (inactive)	8.19% (inactive)
Cc1ccccc1C(=O)Nc1ccccc1C(=O)NCC(C)C	100% (inactive)	107% (inactive)	104% (inactive)	118% (inactive)	108% (inactive)	63.7	208% (inactive)	7.4% (inactive)	118% (inactive)	3% (inactive)	-22.2% (inactive)	35.6% (inactive)	-2.23% (inactive)	99.9% (inactive)	0 (inactive)	-1% (inactive)	2.89% (inactive)
CCCC(=O)Nc1ccccc1NC(C)=O	101% (inactive)	102% (inactive)	108% (inactive)	99.1% (inactive)	104% (inactive)	65.9	170% (inactive)	-9.13% (inactive)	111% (inactive)	1% (inactive)	5.03% (inactive)	-1.46% (inactive)	0.04% (inactive)	95.1% (inactive)	1.13 (active)	0% (inactive)	-1.65% (inactive)
COc1ccc(Cc2noc(CN(C)CC3(N4CCOCC4)CCCCC3)n2)cc1OC	94.3% (inactive)	99.7% (inactive)	106% (inactive)	95.9% (inactive)	98.3% (inactive)	60.5	80.5% (inactive)	2.93% (inactive)	108% (inactive)	2% (inactive)	8.59% (inactive)	-7.18% (inactive)	2.83% (inactive)	102% (inactive)	0.22 (inactive)	36% (inactive)	-10.4% (inactive)
Cc1ccc(C(=O)COC(=O)c2cccc(N3C(=O)c4c(C)nc5ccccc5c4C3=O)c2)cc1C	99.5% (inactive)	102% (inactive)	97% (inactive)	110% (inactive)	113% (inactive)	61.9	170% (inactive)	-8.78% (inactive)	107% (inactive)	1% (inactive)	-22.6% (inactive)	-6.3% (inactive)	-3.74% (inactive)	98.8% (inactive)	0.25 (inactive)	2% (inactive)	-13.9% (inactive)
COc1ccc(/C=C/C(=O)NC(=S)NN2CCCCC2c2cccnc2)cc1 (stereo not given)	106% (inactive)	99.7% (inactive)	102% (inactive)	107% (inactive)	109% (inactive)	66.3	199% (inactive)	-2.43% (inactive)	95.5% (inactive)	-3% (inactive)	-5.93% (inactive)	12.7% (inactive)	0.36% (inactive)	104% (inactive)	0.33 (inactive)	2% (inactive)	-4.57% (inactive)
COc1ccc(CCn2c(C)nc3c(c(=O)c4ccccc4n3C)c2=O)cc1	98.6% (inactive)	102% (inactive)	103% (inactive)	104% (inactive)	116% (inactive)	61.1	155% (inactive)	-8.78% (inactive)	96.8% (inactive)	5% (inactive)	-29.5% (inactive)	7.96% (inactive)	7.85% (inactive)	101% (inactive)	0.21 (inactive)	5% (inactive)	16.7% (inactive)
COc1ccc(C(=O)Nc2cccnc2)cc1C(=O)Nc1cccnc1	104% (inactive)	107% (inactive)	102% (inactive)	107% (inactive)	106% (inactive)	65	191% (inactive)	-3.77% (inactive)	104% (inactive)	2% (inactive)	9.93% (inactive)	-14.1% (inactive)	0.74% (inactive)	99% (inactive)	-0.11 (inactive)	8% (inactive)	13% (inactive)
C1CCC(C(CC2CCCCN2)C2CCCCC2)CC1 (stereo not given)	97.9% (inactive)	107% (inactive)	101% (inactive)	130% (inactive)	116% (inactive)	62	170% (inactive)	-17.3% (inactive)	119% (inactive)	-11% (inactive)	26.4% (inactive)	-6.24% (inactive)	2.51% (inactive)	109% (inactive)	0.12 (inactive)	-5% (inactive)	-5.97% (inactive)

Source: PubChem BioAssay
